In PubChem BioAssay one finds composite z-score and z-score data, which are given here for four compounds.

Assay [1] relates to Wnt5a (protein binding on small-molecule microarray). As to the kind of experiment: small molecules binding Wnt5a protein – biophysical, small-molecule microarray, 635/667 nm fluorescence, primary screen (AID 1142).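 Note: fluorescence read at 667 nm with signal to noise per printed feature.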 The settings on record: 635 nm fluorescence, higher = more signal.
The nature of assay [2]: ATP-based viability of Huh7 replicon cells – cell-based, CellTiter-Glo luminescence, basal, 48 h, cytotoxicity control for HCV replication inhibitor project, primary screen (AID 1143).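 Note: Huh7 hepatoma cells carrying a hepatitis C replication reporter with no stimulus; test concentration not given here.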 To be noted: higher = more signal, called active from +8 up or from −8 down. In general terms: A replicon is a self-replicating genome or part of one, used to study replication in cells.
The nature of assay [3]: Pseudomonas biofilm growth suppression – PAO1 strain, BacTiter-Glo luminescence, LB-PBS, primary screen (AID 1144). To be noted: P. aeruginosa PAO1 biofilm, 12 h, higher = more signal.
A short description of assay [4]: basal CRE-LacZ reporter activity in PC12 – cell-based, unstimulated, primary screen (AID 1145). To be noted: no forskolin, luminescence, 4.5 h, higher = more signal, called active from +8 up or from −8 down.
Assay [5] can be described thus: forskolin-driven CRE-LacZ activity in PC12 – cell-based, CRE-LacZ reporter, forskolin-stimulated, primary screen (AID 1146).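 Note: PC12 cells with 6xCRE LacZ reporter stimulated by forskolin 10 µM; beta-galactosidase reporter signal reflecting CREB driven transcription.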 To be noted: luminescence, 4.5 h, higher = more signal, called active from +8 up or from −8 down.
For assay [6], the target named is Streptavidin (Streptomyces avidinii) (UniProt P22629). As to the kind of experiment: compounds binding control protein streptavidin – biophysical, small-molecule microarray, 635/667 nm fluorescence, artefact control for SMM compound annotation, primary screen (AID 1147).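 Note: signal reflects streptavidin binding to arrayed compounds as a control protein.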 The settings on record: higher = more signal.
Chain of Streptavidin (Streptomyces avidinii) (P22629 whole entry, looked up): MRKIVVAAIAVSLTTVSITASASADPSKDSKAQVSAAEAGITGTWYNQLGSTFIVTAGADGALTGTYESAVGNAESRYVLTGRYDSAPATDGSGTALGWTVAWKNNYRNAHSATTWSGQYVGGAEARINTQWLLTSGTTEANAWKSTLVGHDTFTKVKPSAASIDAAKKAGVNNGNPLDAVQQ
The nature of assay [7]: probe aInhba binding on compound microarray – biochemical, small-molecule microarray, 635/667 nm fluorescence, primary screen (AID 1148).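 Note: score merges 667nm spot fluorescence with signal-to-noise for antibody binding to printed compounds.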 The settings on record: higher = more signal.
The target in assay [8] is Torsin-1A (Homo sapiens) (UniProt O14656). The assay can be described thus: TOR1A wild-type binding on microarray – cell lysate, small-molecule microarray, lysate, 635/667 nm, primary screen (AID 1149). The settings on record: COS7 hTOR1A-WT lysate, 635 nm fluorescence, higher = more signal.
Chain of Torsin-1A (Homo sapiens) (O14656 whole entry, looked up): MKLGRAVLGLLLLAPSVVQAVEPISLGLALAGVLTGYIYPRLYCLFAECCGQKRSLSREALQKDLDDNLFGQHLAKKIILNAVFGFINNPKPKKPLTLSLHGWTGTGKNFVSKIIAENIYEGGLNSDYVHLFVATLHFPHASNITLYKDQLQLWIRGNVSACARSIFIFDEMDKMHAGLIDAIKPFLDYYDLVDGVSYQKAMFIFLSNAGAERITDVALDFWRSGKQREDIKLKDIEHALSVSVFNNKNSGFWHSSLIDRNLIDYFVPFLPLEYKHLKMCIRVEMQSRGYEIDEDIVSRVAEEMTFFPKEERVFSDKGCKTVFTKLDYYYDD
For assay [9] the target is unchanged. The assay can be described thus: torsin A mutant lysate binding on microarrays – cell lysate, small-molecule microarray, COS7 lysate, 635/667 nm fluorescence, primary screen (AID 1150).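 Note: score pools 667 nm emission and signal to noise measuring lysate protein binding.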 To be noted: COS7 hTOR1A mutant lysate, 635 nm fluorescence, higher = more signal.
For assay [10], the system named is Sonic hedgehog protein (Shh). The assay can be described thus: Sonic hedgehog microarray binding compounds – biochemical, small-molecule microarray, 635/667 nm fluorescence, primary screen (AID 1151).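 Note: Shh protein binding to compounds spotted on small-molecule microarray slides; score combines spot fluorescence intensity with signal-to-noise across triplicate slides.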 The settings on record: 635 nm fluorescence, higher = more signal.
Assay [11] in a line: optical density shifts of acrAB sulA E. coli – strain DRC41, OD650, 48 h, E. coli filamentation inducer project, primary screen (AID 1152).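 Note: E. coli MC1000 strain DRC41 lacking acrAB efflux pump and sulA.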 To be noted: higher = more signal, called active from +8 up or from −8 down.
Assay [12] is described as follows: probe aLefty1 binding on compound microarray – biochemical, small-molecule microarray, 635/667 nm fluorescence, primary screen (AID 1153).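 Note: score merges spot fluorescence with signal-to-noise ratio from the scanned slide images.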 To be noted: higher = more signal.
A short description of assay [13]: plasmodial surface anion channel blockers, osmotic lysis – cell-based, P. falciparum Indochina, OD700, 1 h, primary screen (AID 1154). The settings on record: P. falciparum Indochina infected RBC osmotic lysis, higher = more signal, called active from +8 up or from −8 down.
Assay [14] is described as follows: plasmodial surface anion channel blockers, osmotic lysis – cell-based, P. falciparum Indochina, OD700, 2 h, primary screen (AID 1155).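 Note: lysis reports solute entry through the parasite surface anion channel PSAC.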 The settings on record: P. falciparum Indochina infected erythrocytes, higher = more signal, called active from +8 up or from −8 down.
Assay [15] can be described thus: changes in parasitized red cell lysis, either direction – P. falciparum Indochina, OD700, 3 h, PSAC antagonist project, primary screen (AID 1156). To be noted: P. falciparum-infected erythrocytes, osmotic lysis, higher = more signal, called active from +8 up or from −8 down.
The nature of assay [16]: plasmodial surface anion channel blockers, osmotic lysis – cell-based, P. falciparum Indochina, OD700, 18 h, primary screen (AID 1157). To be noted: P. falciparum Indochina infected erythrocytes, osmotic lysis OD700, 18 h; higher = more signal, called active from +8 up or from −8 down.
Assay [17] can be described thus: S6 kinase pathway phospho-S6 level changes – cell-based, A549, cytoblot, luminescence, serum-stimulated, primary screen (AID 1158).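 Note: serum-stimulated A549 lung adenocarcinoma cells; signal is phosphorylated S6 detected by cytoblot immunostaining with HRP secondary.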 The settings on record: 5 h, higher = more signal.
For assay [18], the target named is NADPH oxidase 2 (Homo sapiens) (UniProt P04839). As to the kind of experiment: compounds shifting NOX2 Amplex Red fluorescence – cell-based, HEK293-NOX2, PMA-stimulated, NOX inhibitor project, primary screen (AID 1159). Note: test concentration not given here. To be noted: 45 min, higher = more signal, called active from +8 up or from −8 down.
Chain of NADPH oxidase 2 (Homo sapiens) (P04839 whole entry, looked up): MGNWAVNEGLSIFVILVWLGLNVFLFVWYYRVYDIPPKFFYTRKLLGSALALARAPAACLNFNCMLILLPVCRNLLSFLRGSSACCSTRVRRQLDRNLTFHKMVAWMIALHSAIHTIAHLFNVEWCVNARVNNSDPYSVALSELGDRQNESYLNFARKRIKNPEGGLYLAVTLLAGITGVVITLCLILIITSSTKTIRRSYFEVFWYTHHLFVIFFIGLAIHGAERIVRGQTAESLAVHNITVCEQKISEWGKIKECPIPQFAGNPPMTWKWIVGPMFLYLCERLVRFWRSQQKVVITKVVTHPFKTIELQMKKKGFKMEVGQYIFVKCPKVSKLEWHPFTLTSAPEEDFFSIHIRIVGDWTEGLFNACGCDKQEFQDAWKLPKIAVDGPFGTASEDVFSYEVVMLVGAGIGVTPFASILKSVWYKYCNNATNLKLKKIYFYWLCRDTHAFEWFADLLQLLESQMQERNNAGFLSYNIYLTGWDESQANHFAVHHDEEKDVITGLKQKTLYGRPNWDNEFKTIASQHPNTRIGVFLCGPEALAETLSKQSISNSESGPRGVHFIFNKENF
Assay [19] has as its target NADPH oxidase 4 (Homo sapiens) (UniProt Q9NPH5). The assay can be described thus: compounds shifting NOX4 Amplex Red fluorescence – cell-based, HEK293-NOX4, tetracycline-induced, NOX inhibitor project, primary screen (AID 1160). The settings on record: HEK293-NOX4, Amplex Red H2O2 fluorescence, 45 min; higher = more signal, called active from +8 up or from −8 down.
In assay [20] the target is NADPH oxidase 5 (Homo sapiens) (UniProt Q96PH1). As to the kind of experiment: compounds shifting NOX5 Amplex Red fluorescence – cell-based, HEK293-NOX5, NOX inhibitor project, primary screen (AID 1161). The settings on record: HEK293-NOX5, ionomycin, 45 min, higher = more signal.
Chain of NADPH oxidase 5 (Homo sapiens) (Q96PH1 whole entry, looked up): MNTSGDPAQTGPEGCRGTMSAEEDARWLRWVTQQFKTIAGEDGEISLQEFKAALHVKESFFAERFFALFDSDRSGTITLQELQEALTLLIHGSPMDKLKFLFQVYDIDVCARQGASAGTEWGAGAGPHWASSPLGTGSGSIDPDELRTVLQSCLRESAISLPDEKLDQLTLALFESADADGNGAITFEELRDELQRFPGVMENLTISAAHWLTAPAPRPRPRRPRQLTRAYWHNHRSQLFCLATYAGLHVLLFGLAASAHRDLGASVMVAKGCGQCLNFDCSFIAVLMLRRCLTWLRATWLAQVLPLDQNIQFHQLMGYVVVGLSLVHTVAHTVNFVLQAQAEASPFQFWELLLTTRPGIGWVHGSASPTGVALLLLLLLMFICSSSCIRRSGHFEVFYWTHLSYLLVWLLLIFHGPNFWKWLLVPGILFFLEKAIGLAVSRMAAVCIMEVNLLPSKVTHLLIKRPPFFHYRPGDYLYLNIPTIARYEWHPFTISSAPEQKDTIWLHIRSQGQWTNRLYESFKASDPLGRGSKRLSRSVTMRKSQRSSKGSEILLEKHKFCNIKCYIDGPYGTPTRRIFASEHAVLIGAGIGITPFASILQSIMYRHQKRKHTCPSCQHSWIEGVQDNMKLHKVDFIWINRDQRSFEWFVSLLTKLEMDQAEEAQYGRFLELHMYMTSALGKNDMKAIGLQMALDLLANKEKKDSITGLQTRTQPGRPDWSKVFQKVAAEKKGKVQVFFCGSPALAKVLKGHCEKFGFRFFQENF

Each structure is given as a SMILES string. Calls of active or inactive are those of the source. Unless noted, the rule behind the calls is not given here.

Chain of NADPH oxidase 4 (Homo sapiens) (Q9NPH5 whole entry, looked up): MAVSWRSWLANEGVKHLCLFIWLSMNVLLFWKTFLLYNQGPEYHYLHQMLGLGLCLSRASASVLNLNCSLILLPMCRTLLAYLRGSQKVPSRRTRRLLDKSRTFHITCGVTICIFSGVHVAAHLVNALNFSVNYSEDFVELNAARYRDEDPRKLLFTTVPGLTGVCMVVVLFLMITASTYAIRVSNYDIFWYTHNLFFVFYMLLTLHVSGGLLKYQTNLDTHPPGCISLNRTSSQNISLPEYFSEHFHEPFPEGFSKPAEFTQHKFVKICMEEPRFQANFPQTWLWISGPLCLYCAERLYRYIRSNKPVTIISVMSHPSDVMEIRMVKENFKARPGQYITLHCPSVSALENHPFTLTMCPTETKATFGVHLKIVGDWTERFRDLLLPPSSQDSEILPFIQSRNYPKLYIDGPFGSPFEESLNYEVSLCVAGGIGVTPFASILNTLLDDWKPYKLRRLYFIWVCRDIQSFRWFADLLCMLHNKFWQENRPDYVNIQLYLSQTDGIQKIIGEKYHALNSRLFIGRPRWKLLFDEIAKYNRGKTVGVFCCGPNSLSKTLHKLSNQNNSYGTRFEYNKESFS

`CN1C(=O)C2C=CC(C(O)C#Cc3ccccc3)N(N3CCCCC3)C2C1=O` (stereo not given): the composite z-score stood at 1.11 in assay [1]; 0.762 in assay [6]; 1.1 in assay [7]; 1.27 with Torsin-1A (Homo sapiens) [8]; 1.79 with Torsin-1A (Homo sapiens) [9]; 0.841 in assay [10]. The composite z-score in [12] amounted to 0.807. In addition, the z-score in assay [2] is 0.913 (inactive); in assay [3] it was -0.686 (inactive); in assay [4] it was 0.236 (inactive); in assay [5], -0.516 (inactive); in assay [11] it was -0.381 (inactive); in assay [13], 1.24 (inactive). For the same compound, the z-score is 1.09 (inactive) in assay [14]; 0.83 (inactive) in assay [15]; 1.17 (inactive) in [16]; -0.726 in [17]; -0.23 (inactive) in assay [18]; 0.191 (inactive) in assay [19]. The z-score in [20] was -0.26.
With `[N-]=[N+]=Nc1ccccc1[C@H]1OC(c2ccc(OCCCO)cc2)=N[C@@]1(CCS(=O)(=O)c1ccccc1)C(=O)NCC(O)CO` (stereo not given in full), the composite z-score in assay [1] was 0.751; in assay [6], 1.29; in assay [7] it was 0.15; in the assay with Torsin-1A (Homo sapiens) [8], 1.26; with Torsin-1A (Homo sapiens) [9], 0.774; in assay [10], -1.02. For the same compound, in assay [12], the composite z-score stood at 0.0919. The z-score is -1.46 (inactive) in assay [2]; 0.732 (inactive) in [3]; 0.848 (inactive) in [4]; -0.249 (inactive) in [5]; -0.562 (inactive) in assay [11]; 29.7 (active) in [13]. Further, the z-score was 28.2 (active) in assay [14]; 1.72 (inactive) in assay [15]; 2.09 (inactive) in assay [16]; -0.235 in [17]; 1.09 (inactive) in assay [18]; -0.0647 (inactive) in assay [19]. For the same compound, the z-score in assay [20] was -1.07.
Consider `CN1C=C(C(=O)OCCS(C)(=O)=O)C(C(=O)OCCS(C)(=O)=O)=CC(c2ccc(CO)cc2)=CC1C1CC1` (stereo not given), for which the composite z-score is 0.0929 in assay [1]; -0.0005 in assay [6]; 0.149 in [7]; 0.738 with Torsin-1A (Homo sapiens) [8]; 0.5 in the assay with Torsin-1A (Homo sapiens) [9]; 0.457 in assay [10]. Besides, in assay [12], the composite z-score is -0.147. Further, the z-score in [2] is -0.95 (inactive); in [3], 0.706 (inactive); in assay [4] it was -0.205 (inactive); in [5], -0.507 (inactive); in assay [11] it was 0.225 (inactive); in assay [13], 11.3 (active). Further, the z-score in assay [14] was 1.46 (inactive); in assay [15], -0.107 (inactive); in assay [16], 0.897 (inactive); in assay [17], 0.116; in [18], -2.88 (inactive); in [19] it was -1.13 (inactive). For the same compound, the z-score in assay [20] was -2.52.
With `COc1cc2c(cc1OC)CN(C(=O)[C@@H]1[C@H]3C(=O)O[C@H](c4ccccc4)[C@H](c4ccccc4)N3[C@H](c3ccc(O)cc3)[C@@]13C(=O)Nc1ccccc13)CC2`, the composite z-score in assay [1] worked out at 0.33; in assay [6], 0.523; in assay [7] it was 0.121; with Torsin-1A (Homo sapiens) [8], 1.05; with Torsin-1A (Homo sapiens) [9], 0.341; in [10] it was 1.33. In assay [12], this compound returned a composite z-score of 0.154. The z-score in assay [2] is -4.24 (inactive); in assay [3], -1.07 (inactive); in [4], 0.685 (inactive); in assay [5] it was -0.0307 (inactive); in assay [11], 2.38 (inactive); in assay [13], 1.32 (inactive). Further, the z-score was 0.216 (inactive) in assay [14]; -0.287 (inactive) in assay [15]; -1.28 (inactive) in [16]; 2.99 in [17]; 0.00476 (inactive) in [18]; -0.339 (inactive) in assay [19]. The z-score in assay [20] is -0.19.
